Source: PubChem BioAssay (NCATS)
Inconclusive results are not listed. The source made the active and inactive calls. Unless noted, the call rests on the fitted dose curve; in most records, active means well fitted curve in either direction with a large enough effect (not every such curve was filed as active); inconclusive means small, poorly fitted or top-dose-only effect, or another doubt; inactive means flat fitted curve, though single readings scatter.

Columns and labels:
[1] = target: Lysosomal acid glucosylceramidase (Homo sapiens) (UniProt P04062); experiment: Glucocerebrosidase-p2 (AID 348; in the data active means potency below about 10 µM; further: potency means the concentration at half of the fitted maximal effect); conditions: purified GBA, blue fluorogenic substrate, 40 min
Sequence of Lysosomal acid glucosylceramidase (Homo sapiens) (P04062 whole entry, looked up): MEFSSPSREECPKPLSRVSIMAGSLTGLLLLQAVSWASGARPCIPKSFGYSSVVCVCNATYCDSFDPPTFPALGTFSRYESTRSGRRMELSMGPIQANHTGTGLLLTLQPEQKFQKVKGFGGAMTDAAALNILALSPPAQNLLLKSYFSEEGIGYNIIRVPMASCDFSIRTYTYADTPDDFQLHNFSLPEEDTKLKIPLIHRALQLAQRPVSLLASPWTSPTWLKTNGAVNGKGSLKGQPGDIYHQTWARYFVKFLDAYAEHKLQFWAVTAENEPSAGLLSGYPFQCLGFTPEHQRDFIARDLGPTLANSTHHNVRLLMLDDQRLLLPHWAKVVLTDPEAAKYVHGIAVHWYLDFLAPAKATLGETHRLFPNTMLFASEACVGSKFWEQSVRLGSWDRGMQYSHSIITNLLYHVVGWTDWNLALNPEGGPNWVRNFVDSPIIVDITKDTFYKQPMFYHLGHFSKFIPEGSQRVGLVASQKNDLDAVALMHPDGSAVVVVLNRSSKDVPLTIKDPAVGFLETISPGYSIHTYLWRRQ
Summary of the method: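 Normal human glucocerebrosidase (0.2 nM) with blue fluorogenic substrate (80 uM final) in citrate/phosphate pH 5.9 with 10mM sodium taurocholate, 0.01% tween-20; 40 min RT, NaOH/glycine stop; fluorescence Ex 365/Em 440; AC50 from a titration from 0.6 nM upwards.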

[2] = AP1 Signaling Pathway (AID 357); conditions: ME-180 AP-1-bla reporter, EGF-induced, beta-lactamase ratio, 5 h; at 7.69 µM (top of the series) unless noted;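 further: ME-180 reporter cells stimulated with EGF at its EC50 level; on the % scale 0 is the no-effect control and ±100 the full control effect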
Summary of the method: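 Read-out was the 460nm/530nm emission ratio (excitation 405nm) after CCF4 loading for 2.5 hours at room temperature. Cells carried an AP-1-driven beta-lactamase reporter, were stimulated with EC50 EGF plus compound for 5 hours, and AC50 values came from titrations.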

[3] = NFAT Signaling Pathway (AID 444); conditions: Jurkat NFAT-bla M1, carbachol, beta-lactamase ratio, 5 h; at 7.69 µM (top of the series) unless noted;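 further: carbachol stimulus at about its EC50 of 1 µM final; on the % scale 0 is the no-effect control and ±100 the full control effect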
Summary of the method: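 Read-out: CCF4 FRET ratio (460 nm/530 nm) after 1 h RT dye loading, used for %activity and AC50 from titration series. Cells: Jurkat NFAT-β-lactamase/M1 line, treated with compound plus 1 uM carbachol for 5 h, 37 °C.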

[4] = Stat Signaling Pathway (AID 446); conditions: ME-180 SIE beta-lactamase reporter, IL-6 stimulated, 5 h; at 7.69 µM (top of the series) unless noted;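 further: ME-180 cervical cancer cells given 40 pM IL-6 alongside compound; SIE-controlled beta-lactamase reporter measured as 460/530 nm FRET emission ratio; on the % scale 0 is the no-effect control and ±100 the full control effect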
Summary of the method: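 Compound effects on IL-6-induced STAT reporter activity were measured in ME-180 cells. After overnight culture, cells were co-treated with 40 pM IL-6 for 5 hrs before beta-lactamase substrate loading at room temperature.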

[5] = target: Glucocorticoid receptor (Homo sapiens) (UniProt P04150); experiment: GR-EFC Redistribution (AID 451; calls by dose curve; further: potency means the concentration at half of the fitted maximal effect); conditions: CHO-K1 GR-EFC translocation, beta-gal luminescence, 2 h
Sequence of Glucocorticoid receptor (Homo sapiens) (P04150 whole entry, looked up, the tested form may be a part): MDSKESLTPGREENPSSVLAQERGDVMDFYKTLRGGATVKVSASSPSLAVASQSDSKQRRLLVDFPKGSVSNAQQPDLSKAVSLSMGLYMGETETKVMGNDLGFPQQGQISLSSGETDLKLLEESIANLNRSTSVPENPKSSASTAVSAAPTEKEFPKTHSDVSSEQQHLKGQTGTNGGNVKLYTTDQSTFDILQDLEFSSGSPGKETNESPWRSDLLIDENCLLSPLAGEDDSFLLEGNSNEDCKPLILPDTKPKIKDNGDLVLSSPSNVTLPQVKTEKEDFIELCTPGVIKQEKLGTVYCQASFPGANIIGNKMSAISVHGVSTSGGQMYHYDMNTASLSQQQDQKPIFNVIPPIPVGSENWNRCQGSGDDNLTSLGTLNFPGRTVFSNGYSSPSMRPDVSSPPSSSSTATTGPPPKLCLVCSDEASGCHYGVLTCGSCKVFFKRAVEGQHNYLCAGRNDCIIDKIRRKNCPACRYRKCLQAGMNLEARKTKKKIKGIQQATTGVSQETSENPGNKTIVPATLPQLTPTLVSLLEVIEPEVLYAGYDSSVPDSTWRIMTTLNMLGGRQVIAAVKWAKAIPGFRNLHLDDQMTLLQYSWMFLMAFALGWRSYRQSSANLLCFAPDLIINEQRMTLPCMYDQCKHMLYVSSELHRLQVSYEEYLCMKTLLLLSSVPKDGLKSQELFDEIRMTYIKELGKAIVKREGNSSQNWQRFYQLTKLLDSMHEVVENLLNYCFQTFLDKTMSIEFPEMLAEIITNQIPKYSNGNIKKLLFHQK
Summary of the method: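 Translocation of GR-ED fusion to nuclear EA restores b-gal, read by luminescence after 1 h room-temperature detection. Engineered CHO-K1 biosensor cells, 1,000/well, exposed 2 h at 37 C to titrations up to 46 uM final.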

[6] = target: Mitogen-activated protein kinase 10 (Mus musculus) (UniProt Q61831); experiment: JNK3 AlphaScreen Assay (AID 530); conditions: JNK3 lysate, c-Jun phosphorylation; series mostly up to 57.1 µM;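 further: kinase came from lysate of stimulated human HepG2 cells; signal reports phosphorylation of biotinylated GST-cJun 1-79 at Ser73 with 10 µM ATP; on the % scale 0 is the no-effect control and ±100 the full control effect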
Summary of the method: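 Kinase buffer: 20 mM Tris-HCl pH 7.6, 10 mM MgCl2, 1 mM DTT, 0.1 mM Na3VO4, 0.01% Tween-20; ATP 10 uM. Substrate biotin-GST-cJun(1-79), enzyme from activated HepG2 lysates. Detection by Ser73 phospho-antibody AlphaScreen.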

[7] = qHTS Assay for Lipid Storage Modulators (AID 1519; calls by dose curve); conditions: Drosophila S3 cells, BODIPY lipid droplet/cell ratio, laser cytometry, cells loaded with oleic acid; for activity change, negative = inhibition: at 57.5 µM (top of the series)
Summary of the method: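 Cells seeded at 5,000 per well were treated with compounds over a concentration series and loaded with oleic acid (400 uM, as added). Lipid droplet fluorescence (488 nm excitation, 500-530 nm channel) was read by laser-scanning cytometry and normalized to 20 uM Triacsin C.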

[8] = Primary qHTS for small molecule stabilizers of the endoplasmic reticulum resident proteome: Secreted ER Calcium Modulated Protein (SERCaMP) assay (AID 1508630; active means well fitted curve in the direction sought with a large enough effect; an effect the other way counts as inactive or inconclusive; further: on the % scale 0 is the no-effect control and ±100 the full control effect); conditions: SH-SY5Y GLuc-SERCaMP (Gaussia luciferase released on ER calcium loss) secretion, thapsigargin, luminescence; series mostly up to 38.4 µM
Summary of the method: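 The SH-SY5Y reporter protocol was run at 3 concentrations up to 38.3 uM (primary) or 11 concentrations (follow-up): 16 h compound, 100 nM thapsigargin for 4 h, then extracellular luciferase luminescence.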

[9] = target: Glucocorticoid receptor (Homo sapiens) (UniProt P04150); experiment: GR-GFP Redistribution (AID 450;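 active means compounds whose dose series gives a full or clear partial fitted curve of increased nuclear translocation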; further: potency means the concentration at half of the fitted maximal effect); conditions: U2OS GR-GFP nuclear translocation, laser cytometry, 2 h
[10] = target: 3',5'-cyclic-AMP phosphodiesterase 4B (Homo sapiens) (UniProt Q07343); experiment: qHTS Assay for Inhibitors of PDE-IV (AID 607; active means well fitted activation curve with a large enough effect in the main read-out, with a control signal flat, not every such curve was filed as active; further: % of control where 0% means no effect); conditions: HEK293 ACTOne CNG channel cells, membrane potential fluorescence; series mostly up to 22.9 µM
Sequence of 3',5'-cyclic-AMP phosphodiesterase 4B (Homo sapiens) (Q07343 whole entry, looked up): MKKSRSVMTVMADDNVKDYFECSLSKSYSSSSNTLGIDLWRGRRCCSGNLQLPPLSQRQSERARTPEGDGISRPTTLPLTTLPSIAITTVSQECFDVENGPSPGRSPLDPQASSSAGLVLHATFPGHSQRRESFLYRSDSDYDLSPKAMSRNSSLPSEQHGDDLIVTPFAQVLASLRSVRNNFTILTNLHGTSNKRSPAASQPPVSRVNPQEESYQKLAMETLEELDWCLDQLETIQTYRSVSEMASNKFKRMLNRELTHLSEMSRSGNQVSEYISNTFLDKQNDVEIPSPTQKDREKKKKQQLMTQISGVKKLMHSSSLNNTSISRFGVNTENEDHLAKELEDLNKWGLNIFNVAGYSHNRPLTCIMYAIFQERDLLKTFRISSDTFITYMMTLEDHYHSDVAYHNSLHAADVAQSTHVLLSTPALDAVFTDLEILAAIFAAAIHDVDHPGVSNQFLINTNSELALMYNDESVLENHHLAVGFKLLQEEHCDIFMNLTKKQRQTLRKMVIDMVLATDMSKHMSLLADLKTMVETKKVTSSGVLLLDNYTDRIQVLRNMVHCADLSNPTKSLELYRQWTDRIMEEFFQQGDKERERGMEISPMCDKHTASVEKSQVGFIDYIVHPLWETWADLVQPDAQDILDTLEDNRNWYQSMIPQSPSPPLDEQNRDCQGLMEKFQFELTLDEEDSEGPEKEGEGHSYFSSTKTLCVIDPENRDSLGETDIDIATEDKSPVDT
Summary of the method: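 ACTOne HEK293 cells carry a modified cAMP-gated CNG channel and express endogenous PDE4; plated 1000 cells/well, compounds up to 22.9 uM final. Membrane-potential dye fluorescence (ex 535/em 590) was read; parental cells received 10 uM forskolin + 100 uM RO 20-1724.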

[11] = Confirmation and Secondary Assay for Modulators of Hemoglobin Beta Chain Splicing at IVS2 654 locus (AID 910; active means well fitted curve in the direction sought with a large enough effect; an effect the other way counts as inactive or inconclusive;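 further: HeLa cells stably carrying EGFP split by mutant beta-globin IVS2-654 intron; per-well total GFP intensity by laser scanning cytometry after 2-day treatment; % of control where 0% means no effect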); conditions: HeLa EGFP-654 splicing reporter, GFP fluorescence, 48 h; series mostly up to 38.3 µM
Summary of the method: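 Readout: per-well total peak green fluorescence (488 nm ex, 500–520 nm em) from objects 5–250 µm, reflecting correct splicing of an EGFP-654 reporter. Compounds were applied for 2 days at 37 °C to overnight-plated HeLa EGFP-654 cells; controls were DMSO and 500 nM IVS2-654 PNA.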

[12] = Confirmation and Secondary Assay for Modulators of Hemoglobin Beta Chain Splicing at IVS2 705 locus (AID 930; active means well fitted curve in the direction sought with a large enough effect; an effect the other way counts as inactive or inconclusive;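 further: HeLa cells stably expressing the EGFP-705 splicing reporter; % of control where 0% means no effect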); conditions: HeLa EGFP-705 splicing reporter, GFP fluorescence, 48 h; series mostly up to 38.3 µM
Summary of the method: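 Restored EGFP fluorescence after 2-day compound exposure reports splicing correction in IVS2-705 EGFP reporter HeLa cells; positive control was 500 nM splice-blocking PNA oligo. Signal measured as well total peak GFP intensity (488 nm excitation).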

[13] = target: Ubiquitin carboxyl-terminal hydrolase 1 (Homo sapiens) (UniProt O94782); experiment: Inhibitors of USP1/UAF1: Pilot qHTS (AID 504865; active means well fitted curve in the direction sought with a large enough effect; an effect the other way counts as inactive or inconclusive;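 further: rhodamine fluorescence freed from ubiquitin-rhodamine substrate followed over time; top concentration of the series differs between compounds; on the % scale 0 is the no-effect control and ±100 the full control effect; nearly all actives have a fitted effect of over 35% in size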); conditions: purified USP1/UAF1, Ub-rhodamine cleavage fluorescence; series mostly up to 54.9 µM
Sequence of Ubiquitin carboxyl-terminal hydrolase 1 (Homo sapiens) (O94782 whole entry, looked up): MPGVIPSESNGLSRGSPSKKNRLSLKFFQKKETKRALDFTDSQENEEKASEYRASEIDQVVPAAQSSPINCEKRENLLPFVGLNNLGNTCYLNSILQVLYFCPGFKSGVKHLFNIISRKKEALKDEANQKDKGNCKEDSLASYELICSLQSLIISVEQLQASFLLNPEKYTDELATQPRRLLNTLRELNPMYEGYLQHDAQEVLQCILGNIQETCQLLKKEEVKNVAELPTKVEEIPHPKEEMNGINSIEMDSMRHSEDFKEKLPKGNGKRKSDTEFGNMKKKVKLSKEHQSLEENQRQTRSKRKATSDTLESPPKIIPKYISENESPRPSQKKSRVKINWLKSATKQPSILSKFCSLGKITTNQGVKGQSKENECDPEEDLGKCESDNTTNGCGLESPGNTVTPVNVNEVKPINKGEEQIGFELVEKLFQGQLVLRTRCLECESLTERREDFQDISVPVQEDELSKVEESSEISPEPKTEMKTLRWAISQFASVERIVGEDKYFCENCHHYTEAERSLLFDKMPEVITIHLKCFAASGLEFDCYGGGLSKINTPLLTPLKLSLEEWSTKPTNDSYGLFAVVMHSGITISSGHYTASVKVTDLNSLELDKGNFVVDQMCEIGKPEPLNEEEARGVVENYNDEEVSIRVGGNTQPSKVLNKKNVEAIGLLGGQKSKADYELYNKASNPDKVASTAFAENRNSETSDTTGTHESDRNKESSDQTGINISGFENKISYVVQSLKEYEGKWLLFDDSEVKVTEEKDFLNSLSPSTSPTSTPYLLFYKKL
Summary of the method: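 In 50mM HEPES pH 7.8 containing 0.5mM EDTA, 1mM TCEP, 0.1 mg/ml BSA and 0.01% Tween-20, 1nM USP1/UAF1 is exposed to compound for 15 min, then Ub-Rho (150nM final) is added and fluorescence is read over time.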

[14] = target: Cytochrome P450 3A4 (Homo sapiens) (UniProt P08684); experiment: qHTS Assay for Activators of Cytochrome P450 3A4 (AID 885; active means well fitted curve in the direction sought with a large enough effect; an effect the other way counts as inactive or inconclusive; further: nearly all actives have a fitted effect of over 65% in size); conditions: recombinant CYP3A4, Luciferin-PPXE luminescence, 60 min; series mostly up to 57.1 µM
Sequence of Cytochrome P450 3A4 (Homo sapiens) (P08684 whole entry, looked up): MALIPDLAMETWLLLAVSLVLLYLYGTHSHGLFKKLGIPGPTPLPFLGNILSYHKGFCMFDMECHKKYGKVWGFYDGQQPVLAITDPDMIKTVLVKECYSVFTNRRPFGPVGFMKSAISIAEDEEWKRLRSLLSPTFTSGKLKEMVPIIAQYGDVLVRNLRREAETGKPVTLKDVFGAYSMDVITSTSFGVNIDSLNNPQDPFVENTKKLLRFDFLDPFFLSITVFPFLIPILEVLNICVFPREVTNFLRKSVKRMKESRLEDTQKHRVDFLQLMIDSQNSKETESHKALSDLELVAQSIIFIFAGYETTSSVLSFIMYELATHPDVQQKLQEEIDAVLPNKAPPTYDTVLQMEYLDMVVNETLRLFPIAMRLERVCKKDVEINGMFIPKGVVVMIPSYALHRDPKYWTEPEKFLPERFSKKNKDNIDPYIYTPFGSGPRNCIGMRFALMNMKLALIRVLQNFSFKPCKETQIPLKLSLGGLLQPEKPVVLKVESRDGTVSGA
Summary of the method: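 CYP3A4 activity: Luciferin-PPXE O-dealkylation, 25uM substrate, 200mM KPO4, RT throughout. Read-out is luciferase luminescence; higher values reflect activation.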

[15] = target: Cytochrome P450 2C19 (Homo sapiens) (UniProt P33261); experiment: qHTS Assay for Inhibitors and Substrates of Cytochrome P450 2C19 (AID 899; active means well fitted curve in the direction sought with a large enough effect; an effect the other way counts as inactive or inconclusive; further: potency means the concentration at half of the fitted maximal effect; nearly all actives have a fitted effect of over 60% in size); conditions: recombinant CYP2C19, luciferin-H EGE luminescence; series mostly up to 57.1 µM
Sequence of Cytochrome P450 2C19 (Homo sapiens) (P33261 whole entry, looked up): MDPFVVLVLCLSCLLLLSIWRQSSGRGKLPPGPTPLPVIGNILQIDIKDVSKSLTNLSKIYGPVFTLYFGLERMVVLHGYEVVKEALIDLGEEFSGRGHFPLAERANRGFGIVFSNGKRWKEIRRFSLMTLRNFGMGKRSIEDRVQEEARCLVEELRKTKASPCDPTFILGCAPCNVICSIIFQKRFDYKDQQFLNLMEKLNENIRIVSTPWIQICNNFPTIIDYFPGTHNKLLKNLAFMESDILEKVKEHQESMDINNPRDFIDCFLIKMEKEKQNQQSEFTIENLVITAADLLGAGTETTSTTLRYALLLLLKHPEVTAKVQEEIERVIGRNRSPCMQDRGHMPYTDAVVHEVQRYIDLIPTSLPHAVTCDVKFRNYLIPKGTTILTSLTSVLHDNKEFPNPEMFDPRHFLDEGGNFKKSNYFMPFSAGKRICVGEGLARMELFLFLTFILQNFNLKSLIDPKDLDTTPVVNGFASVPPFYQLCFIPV
Summary of the method: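 Reactions contain 5nM enzyme, 10uM Luciferin-H EGE (KM) and 50mM KPO4; compound preincubates 10 min at 37C, NADPH regeneration starts turnover for 60 min. Luminescence after detection reagent gives activity.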

[16] = target: Cytochrome P450 1A2 (Homo sapiens) (UniProt P05177); experiment: p450-cyp1a2 (AID 410; calls by dose curve; further: potency means the concentration at half of the fitted maximal effect); conditions: recombinant CYP1A2, luciferin-ME demethylation, luminescence; series mostly up to 57 µM
Sequence of Cytochrome P450 1A2 (Homo sapiens) (P05177 whole entry, looked up): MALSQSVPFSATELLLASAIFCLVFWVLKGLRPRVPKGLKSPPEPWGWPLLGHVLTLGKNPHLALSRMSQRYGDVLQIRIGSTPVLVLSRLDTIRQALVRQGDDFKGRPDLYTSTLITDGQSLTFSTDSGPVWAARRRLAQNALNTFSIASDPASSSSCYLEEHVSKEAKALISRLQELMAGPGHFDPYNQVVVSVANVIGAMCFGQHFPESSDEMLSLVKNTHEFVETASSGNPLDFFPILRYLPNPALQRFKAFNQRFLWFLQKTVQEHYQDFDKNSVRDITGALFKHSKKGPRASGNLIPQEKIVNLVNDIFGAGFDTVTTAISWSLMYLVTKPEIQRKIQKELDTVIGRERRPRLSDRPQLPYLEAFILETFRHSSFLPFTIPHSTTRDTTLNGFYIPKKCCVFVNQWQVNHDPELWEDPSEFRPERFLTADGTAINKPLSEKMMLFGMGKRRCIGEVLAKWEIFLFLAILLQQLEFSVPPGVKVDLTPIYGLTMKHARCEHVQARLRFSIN
Summary of the method: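 Read-out is luminescence from luciferin produced by CYP1A2 demethylation of Luciferin-ME (100uM, at Km). Detection reagent stopped the 60 min NADPH-dependent reaction; signals were normalized to 57 uM furafylline.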

[17] = target: Cytochrome P450 3A4 (Homo sapiens) (UniProt P08684); experiment: qHTS Assay for Inhibitors and Substrates of Cytochrome P450 3A4 (AID 884; active means well fitted curve in the direction sought with a large enough effect; an effect the other way counts as inactive or inconclusive; further: potency means the concentration at half of the fitted maximal effect; nearly all actives have a fitted effect of over 50% in size); conditions: recombinant CYP3A4, Luciferin-PPXE luminescence; series mostly up to 57.1 µM
Summary of the method: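 Luminescent readout of luciferin produced by CYP3A4 (20 nM) dealkylation of Luciferin-PPXE, 25 uM (its KM). NADPH-driven reaction ran 60 min at RT after 10 min compound preincubation; data scaled to 57 uM ketoconazole as 100% inhibition.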

[18] = qHTS Assay for Identification of Small Molecule Agonists for Hypoxia Response Element Signaling Pathway (AID 914; active means well fitted activation curve with a large enough effect in the signal ratio, with a control signal flat, not every such curve was filed as active; the % refers to the signal ratio; further: potency means the concentration at half of the fitted maximal effect); conditions: ME-180 (cervical carcinoma) HRE-bla reporter, beta-lactamase ratio, CoCl2, 17 h; activation: stronger effect = higher value
Summary of the method: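 AC50 values come from titration-series %Activity, taken as the 460/530nm ratio of CCF4 fluorescence (excitation 405nm). CellSensor HRE-bla ME-180 cells were treated 17 hours at 37 C with compound plus an EC50 level of CoCl2.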

[19] = measured here: cell count channel max response
[20] = measured here: lipid channel max response

O=C(c1ccncc1)N1CCC[C@@]2(CCN(C(c3ccccc3)c3ccccc3)C2)C1
-3.76%: max response [7, 20]
inactive: Potency [1] > 11.4 µM | activity change, negative = inhibition [2] -4.57% | activity change, negative = inhibition [3] 17.1% | activity, negative = inhibition [4] 0.76% | Potency [5] > 46 µM | Potency [6] | activity change, negative = inhibition [7] -4.39% | outcome [8]
-3.62%: max response [7, 19]

Cc1cnc(CNc2ccnc(-c3ccc(C(=O)N(C)C)cc3)n2)cn1
inactive: Potency [1] > 11.4 µM | activity change, negative = inhibition [2] 9.07% | activity change, negative = inhibition [3] 1.49% | activity, negative = inhibition [4] 0.405% | Potency [9] > 46 µM | Potency [5] > 46 µM | Potency [6] | Potency [10] | Potency [11] | outcome [12] | activity change, negative = inhibition [7] 9.3% | Potency [13] | outcome [8]
6.03%: max response [7, 19]
15.8%: max response [7, 20]

O=c1c(-c2cc(F)cc(F)c2)nc2cncnc2n1Cc1ccc(F)cc1
inactive: Potency [1] > 11.4 µM | activity change, negative = inhibition [2] -2.14% | activity change, negative = inhibition [3] -15.1% | activity, negative = inhibition [4] -0.133% | Potency [9] > 9.22 µM | Potency [5] > 46 µM | Potency [6] | Potency [10] | Potency [14] | activity change, negative = inhibition [7] -8.57% | outcome [8]
-5.87%: max response [7, 19]
-11%: max response [7, 20]

Cc1ccccc1-c1cc(Nc2ccc(F)cc2)ncn1
active: Potency [15] 631 nM
7.96%: max response [7, 20]
-1.72%: max response [7, 19]
inactive: Potency [1] > 11.4 µM | activity change, negative = inhibition [2] -11.7% | activity change, negative = inhibition [3] 6.17% | activity, negative = inhibition [4] -0.99% | Potency [9] > 46 µM | Potency [5] > 46 µM | Potency [6] | Potency [14] | Potency [11] | outcome [12] | activity change, negative = inhibition [7] 9.27% | outcome [8]

O=S(=O)(c1ccccc1)N1CCC2(CC1)CN(c1ccccc1)C2
18.4%: max response [7, 20]
12.5%: max response [7, 19]
inactive: Potency [1] > 11.4 µM | activity change, negative = inhibition [2] 3.38% | activity change, negative = inhibition [3] 8.23% | activity, negative = inhibition [4] -6.85% | Potency [5] > 46 µM | Potency [6] | Potency [10] | activity change, negative = inhibition [7] 4.76% | outcome [8]

COCCn1c(=O)c(-c2cn(C)c3ccccc23)nc2cnc(Oc3ccc(OC)cc3)nc21
2.76%: max response [7, 19]
active: Potency [16] 2.51 µM | Potency [17] 3.98 µM | Potency [18] 3.16 µM
inactive: Potency [1] > 11.4 µM | activity change, negative = inhibition [2] 14.1% | Potency [9] > 46 µM | Potency [5] > 46 µM | Potency [10] | Potency [14] | activity change, negative = inhibition [7] -11.5% | outcome [8]
-6.23%: max response [7, 20]

COc1ccc(C(=O)N2CCC3(CC2)CN(c2ncccn2)C3)cc1
16.8%: max response [7, 20]
12.3%: max response [7, 19]
inactive: Potency [1] > 11.4 µM | activity change, negative = inhibition [2] -9.3% | activity change, negative = inhibition [3] 13.7% | activity, negative = inhibition [4] -24.2% | Potency [5] > 46 µM | Potency [6] | Potency [10] | activity change, negative = inhibition [7] 1.87% | outcome [8]
